Source: PubChem BioAssay (EPA / NIEHS)
Inconclusive results are not listed. Activity calls are given as the source filed them. The calls were made as follows, unless noted: active = hit-call score of the fitted dose curve at least 0.9, where 1 is the maximum; inactive = score below 0.9.

Tests used:
[1] = CEETOX_H295R_OHPREG_noMTC: CeeTox H295R High-throughput Steroidogenesis Assay for OH-Pregnenolone (OHPREG), maximum tolerated concentration (MTC) filtered results only (AID 2283912); settings: actives raise or lower the signal
Protocol: (§1) CEETOX_H295R is a cell-based, multiplexed-readout assay that uses H295R, a human adrenal gland cell line, with measurements taken at 48 hours after chemical dosing in a 96-well plate.CEETOX_H295R_OHPREG_noMTC is one of 12 assay component(s) measured or calculated from the CEETOX_H295R assay (11 hormones and 1 viability assay). It is designed to make measurements of hormone induction, a form of inducible reporter, as detected with absorbance signals by HPLC-MS-MS technology. The concentrations for these components have not been pre-filtered for the maximum tolerated concentration (MTC) based on the MTT assay (_noMTC).Data from the assay component CEETOX_H295R_OHPREG_noMTC was analyzed into 1 assay endpoint. This assay endpoint, CEETOX_H295R_OHPREG_noMTC, was analyzed with bidirectional fitting relative to DMSO as the negative control and baseline of activity. Using a type of inducible reporter, gain or loss-of-signal activity using HPLC-MS-MS was used to understand synthesis of 17alpha-hydroxypregnenolone in H295R cell line at 48hr of chemical exposure, without filtering concentrations for maximum tolerated concentration (MTC). To generalize the intended target to other relatable targets, this assay endpoint is annotated to the steroid hormone intended target family, where the subfamily is progestagens.
(§2) Cell culture and media preparation procedures were conducted in accordance with OECD Test No. 456 guidelines, with minor modifications. H295R cells (ATCC CRL-2128) were expanded for 5 passages and frozen in batches in liquid nitrogen. […] For steroid quantification, media samples were shipped to OpAns, LLC (Durham, NC) on dry ice, and samples were thawed to room temperature prior to liquid-liquid extraction. […] Steroid hormones were separated by HPLC, eluted using a reverse phase C18 gradient with electrospray positive ionization, followed by quantification by tandem mass spectrometry (MS/MS). Data were acquired on a MassHunter Workstation Acquisition version B03.01 (Agilent Technologies, Inc.) and processed using MassHunter Quantitative Analysis for QQQ. Accuracy was determined for each hormone analyte from 3 standards to determine upper and lower limits of quantification (ULOQ and LLOQ, respectively) using a 7-point standard curve. Precision and accuracy of the extraction and quantification methods were calculated as the percent relative standard deviation (%RSD) of the spiked standards and percent spiked standard recovered, respectively. The goal was to achieve 100% accuracy (i.e., recover all spiked-in standard at quantification with minimal loss during run time) and good precision (i.e., have %RSD <15% to ensure reproducibility). Test medium was removed following chemical exposure, and cell viability was evaluated in the same wells by MTT. […]

[2] = CEETOX_H295R_OHPROG_noMTC: CeeTox H295R High-throughput Steroidogenesis Assay for OH-Progesterone (OHPROG), maximum tolerated concentration (MTC) filtered results only (AID 2283914); settings: actives raise or lower the signal
How it was run: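 H295R human adrenal cells prestimulated 48 h with 10 uM forskolin, then exposed 48 h to test chemical (0.1% DMSO final). Medium 17alpha-hydroxyprogesterone extracted with MTBE, quantified by HPLC-MS/MS; bidirectional fit versus DMSO, concentrations not MTC-filtered.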

[3] = CEETOX_H295R_CORTISOL_noMTC: CeeTox H295R High-throughput Steroidogenesis Assay for Cortisol, maximum tolerated concentration (MTC) filtered results only (AID 2283916); settings: actives raise or lower the signal
Protocol: as §1, with “plate.CEETOX_H295R_CORTISOL_noMTC” for “plate.CEETOX_H295R_OHPREG_noMTC”, “CEETOX_H295R_CORTISOL_noMTC” for “CEETOX_H295R_OHPREG_noMTC”, “CEETOX_H295R_CORTISOL_noMTC,” for “CEETOX_H295R_OHPREG_noMTC,”, “Cortisol” for “17alpha-hydroxypregnenolone”, “glucocorticoids.” for “progestagens.”
as §2

[4] = CEETOX_H295R_CORTIC_noMTC: CeeTox H295R High-throughput Steroidogenesis Assay for Corticosterone (CORTIC), maximum tolerated concentration (MTC) filtered results only (AID 2283917); settings: actives raise or lower the signal
Protocol: as §1, with “plate.CEETOX_H295R_CORTIC_noMTC” for “plate.CEETOX_H295R_OHPREG_noMTC”, “CEETOX_H295R_CORTIC_noMTC” for “CEETOX_H295R_OHPREG_noMTC”, “CEETOX_H295R_CORTIC_noMTC,” for “CEETOX_H295R_OHPREG_noMTC,”, “Corticosterone” for “17alpha-hydroxypregnenolone”, “glucocorticoids.” for “progestagens.”
as §2

[5] = CEETOX_H295R_DOC_noMTC: CeeTox H295R High-throughput Steroidogenesis Assay for DOC, maximum tolerated concentration (MTC) filtered results only (AID 2283918); settings: actives raise or lower the signal
How it was run: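 H295R cells prestimulated 48 h with 10 uM forskolin, then exposed 48 h to test chemical (0.1% DMSO final). Medium 11-deoxycorticosterone extracted with MTBE, quantified by HPLC-MS/MS; bidirectional fit versus DMSO, concentrations not MTC-filtered.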

[6] = CEETOX_H295R_ESTRADIOL_noMTC: CeeTox H295R High-throughput Steroidogenesis Assay for Estradiol, maximum tolerated concentration (MTC) filtered results only (AID 2283919); settings: actives raise or lower the signal
How it was run: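 H295R human adrenal cells pre-stimulated 48 h with 10 uM forskolin, then exposed 48 h to chemical (0.1% DMSO final). Estradiol in medium measured by HPLC-MS/MS after MTBE extraction and dansyl derivatization; bidirectional fit versus DMSO, concentrations not MTT-filtered.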

[7] = CEETOX_H295R_PROG_noMTC: CeeTox H295R High-throughput Steroidogenesis Assay for Progesterone (PROG), maximum tolerated concentration (MTC) filtered results only (AID 2283920); settings: actives raise or lower the signal
How it was run: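 H295R human adrenal cells were prestimulated 48 h with 10 uM forskolin, then exposed 48 h to test chemical (0.1% DMSO final). Progesterone in medium was quantified by HPLC-MS/MS; bidirectional fitting versus DMSO, concentrations not MTC-filtered.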

[8] = CEETOX_H295R_ESTRONE_noMTC: CeeTox H295R High-throughput Steroidogenesis Assay for Estrone, maximum tolerated concentration (MTC) filtered results only (AID 2283921); settings: actives raise or lower the signal
How it was run: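 H295R cells prestimulated 48 h with 10 uM forskolin, then exposed 48 h to chemical in 0.1% DMSO; medium estrone measured by HPLC-MS/MS after MTBE extraction and dansyl derivatization, fitted bidirectionally versus DMSO without MTT-based MTC filtering.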

PGR (gene 5241) [9] = target: PGR (gene 5241) (UniProt P06401); test: TOX21_PR_BLA_Followup_Antagonist_ratio: Tox21 HEK293 Progesterone Receptor (PR) Antagonism Beta-lactamase Follow-Up Assay, Ratio (AID 2283934; active = hit-call score of the fitted dose curve at least 0.9, where 1 is the maximum)
How it was run: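 PR-UAS-bla HEK293T cells, 3,000/well in 2% charcoal-stripped FBS, given compound plus 1nM R5020 agonist for 16 hr at 37C. Beta-lactamase FRET substrate 2 hours, ratio cleaved/uncleaved fluorescence; viability by CellTiter-Glo in same wells.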

PGR (gene 5241) [10] = target: PGR (gene 5241) (UniProt P06401); test: TOX21_PR_BLA_Followup_Agonist_ratio: Tox21 HEK293 Progesterone Receptor (PR) Agonism Beta-lactamase Follow-Up Assay, Ratio (AID 2283933; active = hit-call score of the fitted dose curve at least 0.9, where 1 is the maximum)
How it was run: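 PR-UAS-bla HEK293T cells in medium with 2% charcoal-stripped FBS were dosed after 6 h plating and incubated 16 h at 37C. LiveBLAzer FRET substrate was added for 2 h at room temperature. Cleaved/uncleaved substrate ratio fitted against DMSO; CellTiter-Glo viability run in the same wells.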

Chain of PGR (gene 5241) (P06401 whole entry, looked up): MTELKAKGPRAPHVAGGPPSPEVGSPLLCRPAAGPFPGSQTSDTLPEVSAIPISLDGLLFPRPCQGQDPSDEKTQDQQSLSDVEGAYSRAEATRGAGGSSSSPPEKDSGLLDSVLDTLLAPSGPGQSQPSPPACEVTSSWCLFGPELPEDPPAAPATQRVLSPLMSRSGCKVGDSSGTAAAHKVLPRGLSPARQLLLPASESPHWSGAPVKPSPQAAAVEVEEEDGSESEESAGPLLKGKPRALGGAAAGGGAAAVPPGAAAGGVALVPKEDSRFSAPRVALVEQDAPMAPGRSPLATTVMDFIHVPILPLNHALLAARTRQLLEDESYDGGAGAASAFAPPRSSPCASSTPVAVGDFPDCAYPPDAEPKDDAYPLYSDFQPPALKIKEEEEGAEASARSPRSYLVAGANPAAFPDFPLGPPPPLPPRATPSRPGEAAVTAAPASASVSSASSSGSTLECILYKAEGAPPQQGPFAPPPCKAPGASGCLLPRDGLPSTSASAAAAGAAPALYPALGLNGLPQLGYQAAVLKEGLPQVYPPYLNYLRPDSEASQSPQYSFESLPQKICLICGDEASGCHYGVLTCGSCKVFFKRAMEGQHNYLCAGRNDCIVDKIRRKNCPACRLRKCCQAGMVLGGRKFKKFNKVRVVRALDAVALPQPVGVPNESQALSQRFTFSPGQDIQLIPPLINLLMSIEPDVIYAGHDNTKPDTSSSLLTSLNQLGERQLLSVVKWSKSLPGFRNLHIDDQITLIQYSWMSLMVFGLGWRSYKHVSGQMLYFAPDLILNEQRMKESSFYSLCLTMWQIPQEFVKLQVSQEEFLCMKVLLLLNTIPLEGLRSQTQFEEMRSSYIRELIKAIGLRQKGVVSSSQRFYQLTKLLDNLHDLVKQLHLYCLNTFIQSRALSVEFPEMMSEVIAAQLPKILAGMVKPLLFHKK

CCCCC(CC)COC(=O)c1ccccc1C(=O)OCC(CC)CCCC (centres undefined)
outcome [1]: inactive
outcome [2]: inactive
outcome [3]: inactive
outcome [4]: inactive
outcome [5]: inactive
outcome [6]: inactive
outcome [7]: inactive
outcome [8]: inactive

CCOP(=S)(OCC)SCn1c(=O)oc2cc(Cl)ccc21
AC50 (PGR (gene 5241) [9]): 24.9 µM (active)

N#CC(CCc1ccc(Cl)cc1)(Cn1cncn1)c1ccccc1 (centres undefined)
outcome (PGR (gene 5241) [10]): inactive
AC50 (PGR (gene 5241) [9]): 17.8 µM (active)

CON(C)C(=O)Nc1ccc(Cl)c(Cl)c1
outcome (PGR (gene 5241) [9]): inactive

OC(c1ccc(Cl)cc1)(c1cncnc1)c1ccccc1Cl (centres undefined)
AC50 [1]: 1.29 µM (active)
AC50 [2]: 31.1 µM (active)
AC50 [3]: 2.57 µM (active)
AC50 [4]: 0.203 µM (active)
AC50 [5]: 11.4 µM (active)
AC50 [6]: 9.94 µM (active)
AC50 [7]: 2.67 µM (active)
AC50 [8]: 13.9 µM (active)

C=CC1(C)OC(=O)N(c2cc(Cl)cc(Cl)c2)C1=O (centres undefined)
outcome (PGR (gene 5241) [9]): inactive

COc1ccc(C(c2ccc(OC)cc2)C(Cl)(Cl)Cl)cc1
AC50 (PGR (gene 5241) [9]): 6.48 µM (active)

COC(=O)c1ccccc1C(=O)OC
outcome [1]: inactive
outcome [2]: inactive
outcome [3]: inactive
outcome [4]: inactive
outcome [5]: inactive
outcome [6]: inactive
outcome [7]: inactive
outcome [8]: inactive

CCCCOC(=O)c1ccccc1C(=O)OCCCC
outcome [1]: inactive
outcome [2]: inactive
outcome [3]: inactive
outcome [4]: inactive
outcome [5]: inactive
outcome [6]: inactive
outcome [7]: inactive
outcome [8]: inactive

COC(=O)N(OC)c1ccccc1COc1ccn(-c2ccc(Cl)cc2)n1
AC50 (PGR (gene 5241) [9]): 7.24 µM (active)
